Peg3 prom inh-1 = inhibitors of Peg3 promoter; HeLa PEG-Prom luciferase reporter, luminescence, overnight; 360,000 tested, 1.7% active; inhibition, % at 20 µM;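 active = inhibition of at least 50% at 20 µM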
Shn3 3UTR inh = inhibitors of Schnurri-3 3'UTR reporter in osteoblasts. Clone20 osteoblast Shn3 3'UTR firefly luciferase, 24 h. inhibition, % at 12.5 µM. 360,000 tested, 0.52% active. AID 588674;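 active = mean inhibition of at least 75% with every replicate also reaching 75%; inconclusive = mean inhibition at least 75% but some replicate below; inactive = mean inhibition below 75%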;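 note: 0% = median of neutral control wells and 100% = pilot-screen positive control compound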
EWS-Fli inh = EWS/Fli transcriptional activity inhibition. A673 NR0B1-luciferase reporter, viability-normalised. inhibition, % at 12.6 µM. 350,000 tested, 0.67% active. AID 651661;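 active = mean inhibition of at least 50% after viability correction, with every replicate also passing that limit; inconclusive = mean reaches 50% but only one of two replicates passes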;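 note: firefly luciferase signal divided by Alamar Blue viability fluorescence both relative to DMSO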
ABHD5-PLIN5 inh = blocks binding of human ABHD5 to perilipin-5; Split G. princeps luciferase complementation, luminescence, 4 h; inhibition, % at 4 µM; 360,000 tested, 0.78% active;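 active = inhibition above the mean inhibition across every tested compound plus 3 SD, cut at about 22% in these data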;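 note: 0% = DMSO only wells and the 100% control is not disclosed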
Target sequence (Q00G26 whole entry, looked up): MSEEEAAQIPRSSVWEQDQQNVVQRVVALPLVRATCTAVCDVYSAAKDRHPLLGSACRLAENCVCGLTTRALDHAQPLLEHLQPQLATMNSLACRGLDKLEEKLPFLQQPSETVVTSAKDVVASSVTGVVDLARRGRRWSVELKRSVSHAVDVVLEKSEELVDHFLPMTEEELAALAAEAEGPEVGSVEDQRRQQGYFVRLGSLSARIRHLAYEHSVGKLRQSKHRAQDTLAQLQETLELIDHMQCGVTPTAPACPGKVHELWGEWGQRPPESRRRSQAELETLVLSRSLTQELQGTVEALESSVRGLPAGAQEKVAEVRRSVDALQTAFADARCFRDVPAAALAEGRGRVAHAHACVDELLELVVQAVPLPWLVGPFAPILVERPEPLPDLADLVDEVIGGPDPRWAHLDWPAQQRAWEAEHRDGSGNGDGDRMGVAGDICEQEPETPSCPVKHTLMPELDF
Target sequence (Q8WTS1 whole entry, looked up): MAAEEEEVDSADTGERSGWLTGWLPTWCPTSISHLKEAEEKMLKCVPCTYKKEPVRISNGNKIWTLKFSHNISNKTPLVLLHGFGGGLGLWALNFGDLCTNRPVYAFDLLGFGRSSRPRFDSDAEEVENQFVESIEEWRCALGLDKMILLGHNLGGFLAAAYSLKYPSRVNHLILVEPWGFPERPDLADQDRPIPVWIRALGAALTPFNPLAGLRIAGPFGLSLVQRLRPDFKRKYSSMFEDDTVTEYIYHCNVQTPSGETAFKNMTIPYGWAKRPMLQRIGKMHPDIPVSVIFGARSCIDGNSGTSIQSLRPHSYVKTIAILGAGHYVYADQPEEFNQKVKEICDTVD
PAX8 inh HTS = PAX8 transcriptional activity inhibition; AID 652154; 360,000 tested, 1.2% active; inhibition, % at 12.6 µM; RMG-I TPO-luciferase reporter, SteadyGlo, 24 h;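 active = mean replicate inhibition at least 60% with every replicate also reaching 60%; inconclusive = only one of the two criteria is met; inactive = mean below 60% and not all replicates reaching 60%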;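 note: luciferase light reporting Pax8 driven TPO promoter activity; plate controls were median of neutral control wells for no effect and mitoxantrone controls for full effect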
TRPM1 prom inh = MITF TRPM1 promoter inhibition in SK-MEL-5 cells; SK-MEL-5 TRPM1 promoter luciferase, 24 h; 330,000 tested, 0.83% active; inhibition, % at 12.5 µM; AID 488899;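 active = mean inhibition across replicates of 60% or more, whatever share of single replicates reaches that level; inconclusive = some that reach 60%, reason not given; inactive = mean inhibition across replicates below 60%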
Peg3 prom inh-2 = Peg3 promoter inhibition confirmation | shares compounds with Peg3 prom inh-1 | HeLa PEG-Prom luciferase reporter, luminescence, overnight | inhibition, % at 20 µM | 1,300 tested, 84% active;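 active = at 20 µM dose, 40% or more inhibition averaged across four replicates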
Numbers without * were called inactive; u = inconclusive; x = no result shown. This is a sample that favours compounds with a hit; in the whole collection about 3% have one here.

SMILES	Peg3 prom inh-1	Shn3 3UTR inh	EWS-Fli inh	ABHD5-PLIN5 inh	PAX8 inh HTS	TRPM1 prom inh	Peg3 prom inh-2
CCn1c(O)c(N=Nc2ccc3ccccc3n2)c2ccccc21	-322.0	-85.6	-121.1	-3.9	-215.6	-117.8	x
COc1ccc(/C=C2\CCC(C3CCCC3)C2=O)cc1 (stereo not given)	-307.8	-19.7	-6.7	-0.1	-86.5	-91.1	x
O=C(N/N=C/c1sc(N2CCOCC2)nc1-c1ccccc1)c1cccc(S(=O)(=O)N2CCOCC2)c1	68.3*	83.8	10.5	-1.3	49.5	65.2*	68.1*
O=C(c1cccnc1)N1CC(=O)N2[C@@H](CO)[C@@H](c3ccc(C#CCC4CCCC4)cc3)[C@@H]2C1	x	x	1.9	x	11.6	x	x
CC(C(=O)NC1CCCC1)N(C(=O)Cn1nnc(-c2ccc(F)cc2)n1)c1ccccc1F (stereo not given)	57.1*	21.6	-2.2	-2.4	-2.2	-2.3	49.9*
CC(=O)c1cccc(-c2ccnc3c2CC(C(=O)Nc2cccc(NS(C)(=O)=O)c2)O3)c1 (stereo not given)	58.6*	73.3	34.2	-8.7	24.3	x	56.6*
Cc1cc(C)nc(NC(=O)c2c(F)c(F)c(F)c(C(=O)Nc3cc(C)cc(C)n3)c2F)c1	90.5*	-12.1	22.1	-2.4	31.8	x	72.3*
Cc1cc(C(=O)CN2C(=O)c3ccccc3S2(=O)=O)c(C)n1CC1CCCO1 (stereo not given)	96.0*	67.9	x	-0.7	x	82.8*	92.6*
COc1cccc(-c2nc(NCc3ccccc3)c3ccccc3n2)c1O	20.2	4.8	20.6	-15.2	10.2	11.8	x
COC1=C(Br)C(=O)c2nc(C)ccc2C1=O	107.4*	67.3	-22.4	-49.5	4.3	x	100.0*
C[n+]1ccccc1/C=C/c1ccc(F)c(F)c1	46.9	4.1	4.8	1.3	1.4	5.9	x
O=C(Nc1nccs1)c1cc2c(s1)CCCCC2	58.0*	29.4	x	0.6	x	45.9	15.6
C[C@@H]1CN([C@H](C)CO)C(=O)Cc2cc(NC(=O)C3CC3)ccc2O[C@@H]1CN(C)Cc1ccc(Oc2ccccc2)cc1	x	x	6.1	x	x	x	x
O=C(CS(=O)CC(=O)N(c1ccccc1)C(C(=O)NC1CCCC1)c1cccs1)Nc1ccc(F)cc1 (stereo not given)	27.1	-0.7	x	-2.9	-9.7	3.2	x
COc1ccc(CN2CCN(C(=O)c3cc(-c4cccnc4)nc4ccc(Cl)cc34)CC2)c(OC)c1OC	93.8*	21.0	17.5	-1.4	43.0	-3.9	55.8*
O=C(C[C@H]1C[C@H]2c3cc(NC(=O)Nc4ccccc4F)ccc3O[C@H]2[C@H](CO)O1)NCc1cc(F)ccc1F	x	x	-2.7	x	5.9	x	x
COc1ccc2c3c([nH]c2c1)[C@H](CO)N(C(=O)c1ccccn1)CC31CN(C(=O)C2CCCCC2)C1	x	x	-12.1	x	x	x	x
C[C@@H]1CCCCO[C@H](CN(C)Cc2ccccc2)[C@H](C)CN([C@H](C)CO)C(=O)c2cc(NS(C)(=O)=O)ccc2O1	x	x	-8.3	x	-7.6	x	x
CCOC(=O)c1sc(NC(=O)Nc2ccccc2F)nc1C	-28.3	28.9	x	-4.0	-52.9	-9.6	x
COc1ccc(NC(=O)COc2ccc(-n3cnnn3)cc2)cc1OC	14.5	6.6	12.3	-0.7	7.2	4.4	x
COc1cccc2sc(=NC(=O)CS(=O)(=O)c3ccc(F)cc3)n(C)c12	-39.5	70.7	-5.4	4.2	1.4	-12.0	x
COc1ccc(S(=O)(=O)Nc2ccc3c(c2)[C@@H]2C[C@H](CC(=O)NCC4CC4)O[C@H](CO)[C@@H]2O3)cc1	x	x	2.1	x	-3.0	x	x
COC(=O)Cc1[nH]n(-c2nc3ccccc3s2)c(=O)c1C(C)=Nc1ccc(Cl)cc1	94.4*	-20.9	5.7	-6.2	-99.8	79.5*	93.9*
COc1ccc2c3c([nH]c2c1)[C@@H](CO)N(Cc1ccncc1)CC31CN(CC2CCOCC2)C1	x	x	6.9	x	-4.8	x	x
O=C(Oc1c(CN2CCOCC2)cc(Cl)c2cccnc12)c1ccccc1Cl	50.2*	u	21.2	2.5	45.9	75.5*	43.3*
Cc1ccc(NC(=O)c2nc[nH]c2C(=O)NCCCCNC(=O)c2[nH]cnc2C(=O)Nc2ccc(C)cc2)cc1	74.3*	38.4	17.7	-6.4	80.3*	2.6	43.4*
COc1ccccc1C(=O)Nc1nc2ccccc2s1	104.5*	79.8	92.8*	0.5	100.5*	80.7*	94.7*
COc1ccc(CCNC(=O)C(=O)NCC2CCCN2S(=O)(=O)c2ccccc2)cc1OC (stereo not given)	56.3*	22.3	10.3	3.9	49.3	-2.4	57.7*
C/C(=N/NC(=O)c1cnccn1)c1ccncc1	-7.0	-5.9	-6.7	-2.7	-9.1	3.7	x

Screening results (PubChem)
